Compound activity (PubChem)
TbREL1 primary: TbREL1 inhibition, primary screen; P86926; TbREL1 RNA ligation, FRET fluorescence; inhibition, % at 9.66 µM; actives 0.49% (n = 89,000);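 active means inhibition above the mean inhibition across all screened compounds plus 3 SD, cut at about 11% in these data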;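 further: 0% = plate median of test wells and 100% = NSC42067 control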
Target sequence (P86926 whole entry, looked up): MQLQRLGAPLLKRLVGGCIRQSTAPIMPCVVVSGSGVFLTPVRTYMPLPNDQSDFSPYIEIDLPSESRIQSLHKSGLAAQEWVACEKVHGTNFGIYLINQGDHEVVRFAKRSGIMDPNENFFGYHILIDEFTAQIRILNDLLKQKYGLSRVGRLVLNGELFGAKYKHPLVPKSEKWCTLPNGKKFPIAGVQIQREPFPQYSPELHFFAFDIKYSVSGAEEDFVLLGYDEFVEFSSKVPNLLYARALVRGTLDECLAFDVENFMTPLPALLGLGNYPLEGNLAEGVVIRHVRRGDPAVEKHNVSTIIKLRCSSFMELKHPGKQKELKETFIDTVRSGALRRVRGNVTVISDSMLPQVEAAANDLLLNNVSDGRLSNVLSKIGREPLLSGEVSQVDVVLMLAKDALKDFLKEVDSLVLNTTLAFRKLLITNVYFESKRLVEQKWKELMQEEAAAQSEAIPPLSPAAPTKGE
TbREL1 confirm: TbREL1 inhibition, confirmation | TbREL1 RNA ligation, FRET fluorescence | shares compounds with TbREL1 primary | inhibition, % at 9.66 µM | actives 37% (n = 390);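 active means mean inhibition across replicates above a set limit taken from the earlier primary screen, cut at about 11% in these data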;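 further: 0% = REL1 with substrate and DMSO and 100% = REL1 plus control inhibitor NSC42067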
Starred values were filed as active, the others as inactive. The sample as a whole holds a higher share of hits than the screen did.

SMILES	TbREL1 primary	others
COCCCNC(=O)C[C@H]1C(=O)N(Cc2ccc(OC)cc2)C2=CCCCC[C@@]21C(=O)OC	-7.7
CCOc1ccc(-n2c(SCC(=O)c3ccc4ccccc4c3)nnc2-c2ccc(OC)cc2)cc1	5.9
Cc1nc2ccccc2n1CC(=O)c1ccc(O)c(O)c1	16.0*	TbREL1 confirm=15.5*
COC(=O)c1cccc(-c2ccc(/C=N/N3C(=O)C4C5C=CC(C6CC56)C4C3=O)o2)c1 (stereo not drawn)	-2.1
Cc1ccnc(NC(=S)N2CC3CN(c4cccc(C(F)(F)F)c4)CC3C2)c1 (stereo not drawn)	-3.0
NCCN1CCN(S(=O)(=O)c2ccc3c(c2)CCN3C(=O)C2CCC2)CC1	0.4
O=C(/C=C(\Nc1cc(Cl)c(F)c(Cl)c1)c1ccccc1)c1ccccc1	4.9
C/C(=N\Nc1cc(N2CCOCC2)nc(C)n1)c1cccc([N+](=O)[O-])c1	11.6*	TbREL1 confirm=2.3
CCOc1cc(/C=N/Nc2nncc(-c3ccccc3)n2)ccc1O	-0.3
CCCOc1ccc(F)cc1-c1cc(C(=O)NC(C)C)[nH]n1	2.6
O=C(CSc1nnc(-c2cccs2)o1)Nc1cccc2ccccc12	-1.7
C[C@H]1COc2cc(Br)ccc2S(=O)(=O)N1Cc1cn(CC2CCCCC2)nn1	-0.2
CCn1c(COc2cc(C)ccc2C(C)C)nnc1SCC(=O)Nc1nccs1	12.2*	TbREL1 confirm=6.6
CCN1C(=NCc2cc(OC)c(OC)c(OC)c2)N[C@@H](c2cccc(C(F)(F)F)c2)C(C(=O)OC)=C1C	-0.3
CCC(C)n1c(NC(=O)c2ccccc2)c(C#N)c2nc3ccccc3nc21 (stereo not drawn)	11.6*
COc1ccc2c(=O)c3c(=O)n(Cc4ccco4)c(-c4ccccc4)nc3oc2c1	0.1
C[C@H]1C2CC(OC(=O)Nc3ccc4c(c3)OCO4)C(C2)[C@H]2CCCCN21 (stereo partly drawn)	-2.3
O=C(C[n+]1cc(-c2ccccc2)n2c1CCC2)c1cccs1	-0.1
CC(C)(C)OC(=O)N1CCC(N[C@@H](Cc2ccccc2)C(=O)NCC(c2ccccc2)c2ccccc2)(C(=O)NC2CCCCC2)CC1	-0.9
CCn1c(=O)n(CC(=O)N2CCC(C)CC2)c(=O)c2ccccc21	0.1
CCOC(=O)c1ccc(NC(=O)CSc2nnc(SCc3cccc4ccccc34)s2)cc1	1.0
O=S(=O)(O)c1cc(O)c2cc(Nc3ccccc3)ccc2c1	13.8*
CN(C)CCCn1c(SCC(=O)Nc2nccs2)nnc1-c1ccncc1	0.9
Cn1c(Cc2cccs2)nnc1SCC(=O)Nc1ccc2c(c1)OCCO2	1.4
COc1ccc(-c2noc(CN(C)Cc3ccccc3)n2)cc1	-2.1
SMILES	TbREL1 primary	others
COC(=O)C1=C(C)N(Cc2ccc(C(F)(F)F)cc2)C(=NCC2CC2)NC1c1ccccc1C(F)(F)F (stereo not drawn)	14.4*	TbREL1 confirm=15.9*
C#CCN1CC(N(C)CCO)CS1(=O)=O (stereo not drawn)	3.6
CCN(Cc1ccccc1)S(=O)(=O)c1ccc(C(=O)N(CCCN(C)C)c2nc3ccc(F)cc3s2)cc1	4.9
CN(C(=O)c1cn(C)c2ccccc12)c1ccc(Oc2cccnc2)cc1	-1.4
C#CCOCCOCCOCCNc1nc(N2CCN(C(=O)[C@H]([C@@H](C)CC)n3cc([C@@H](N)CC(C)C)nn3)CC2)nc(N2CCN(C(=O)[C@H]([C@@H](C)CC)n3cc([C@@H](N)CC(C)C)nn3)CC2)n1	11.1*	TbREL1 confirm=9.4
COc1cccc(C(=O)NCCS(=O)(=O)NC(C)CCc2ccccc2)c1 (stereo not drawn)	13.9*	TbREL1 confirm=11.1*
O=C(NNS(=O)(=O)c1ccc(F)cc1F)C1Cc2c(ccc3ccccc23)O1 (stereo not drawn)	3.0
CC(=O)Nc1ccc(OCC(O)CNC2CCCC2)cc1 (stereo not drawn)	-0.1
CC(C)C(NC(=O)[C@H](Cc1ccccc1)NC(=O)OCc1ccccc1)P(=O)(O)OC(Cc1ccccc1)C(=O)O (stereo partly drawn)	4.8
CC(C)CNC(=O)CC1Oc2ccccc2NC1=O (stereo not drawn)	1.4
COc1cccc(CNC(=O)C2CCCN(c3ncccn3)C2)c1OC (stereo not drawn)	0.9
Cc1ccc(NC(=O)C2CC3CCC2C3)cc1 (stereo not drawn)	4.5
COc1cccc(NC(=O)C2CCCN2C(=O)NCc2ccccc2)c1 (stereo not drawn)	1.2
C#CCOCCOCCOCCNc1nc(N2CCN(C(=O)[C@H]([C@@H](C)CC)n3cc(CCCCN)nn3)CC2)nc(N2CCN(C(=O)[C@H](C)n3cc(CCC(=O)O)nn3)CC2)n1	6.8
O=C(c1ccc([N+](=O)[O-])cc1)N1CCN(C(=O)c2cccnc2)CC1	-1.6
O=C(NCc1ccccc1Cl)O[C@H]1CC[C@@]23CCCN2C(=O)CCC[C@H]3C1	-1.3
COC(=O)C1=C(C)N(C)C(=NCc2ccccc2)NC1c1ccccc1C(F)(F)F (stereo not drawn)	8.7
CCOC(=O)c1csc(NC(=O)C2CCCN(S(=O)(=O)c3ccc([N+](=O)[O-])cc3)C2)n1 (stereo not drawn)	1.1
O=S(=O)(Nc1nc(-c2ccco2)c(-c2ccco2)s1)c1ccc(F)cc1F	30.6*	TbREL1 confirm=-0.5
CCC[C@H]1[C@@H](NS(=O)(=O)c2ccccc2[N+](=O)[O-])CC[C@@]23CCCN2C(=O)CCC[C@@H]13	-4.8
